Assay outcomes deposited in PubChem BioAssay by several laboratories.
LMP1 NFkB inh: EBV LMP1-driven NF-kappaB luciferase reporter inhibitors, primary screen, cell-based, luminescence, single point; 350,000 compounds, 0.69% hits; LMP1-induced NF-kappaB luciferase reporter cells; inhibition, % at 12.5 µM; in the data active = inhibition above about 41%;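 also: 0% = neutral control wells and 100% = reference inhibitor control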
KKLEB tox: cytotoxicity in KKLEB CF airway cells, primary screen, cytotoxicity control for CF NF-kB inhibitor project, cell-based, uHTS, fluorescence assay plates. 360,000 compounds, 0.36% hits. AID 602141, 2011. KKLEB CF airway cells viability, ATPlite luminescence, overnight; stronger effect = lower value; cells stimulated with P. aeruginosa culture filtrate. activity change (cytotoxicity), % at 5 µM;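 active = corrected activity change at or below -50% at 5 µM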
Peg3 promoter: Peg3 promoter-driven luciferase inhibitors, primary screen, cell-based, HeLa, luciferase luminescence. HeLa PEG-Prom luciferase reporter, overnight. inhibition, % at 20 µM. 360,000 compounds, 1.7% hits;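 active = inhibition of at least 50% at 20 µM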
MITF TRPM1 inh: inhibitors of MITF-dependent TRPM1 promoter reporter, primary screen, cell-based, SK-MEL-5, single point, luciferase | SK-MEL-5 TRPM1 promoter luciferase, 24 h | inhibition, % at 12.5 µM | 330,000 compounds, 0.83% hits | AID 488899, 2010;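 active = mean inhibition across replicates of 60% or more, whatever share of single replicates reaches that level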
CF NFkB inh: inhibitors of PAF-induced NF-kB signaling, primary screen, cell-based, GFP fluorescence, uHTS; KKLEB NF-kB-GFP reporter, GFP fluorescence overnight; inhibition, % at 5 µM; AID 588850, 2011; 360,000 compounds, 0.86% hits;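 active = at least 50% inhibition at 5 µM, scaled per plate between neutral and stimulator controls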;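 also: PAF is a Pseudomonas aeruginosa culture filtrate used as stimulus; plate controls were PAF-stimulated DMSO wells for no effect and unstimulated DMSO wells for full effect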
Shn3 inh set2: reduction of Shn3 3'UTR firefly luciferase signal, primary screen, Schnurri-3 inhibitor project, cell-based, Clone20 osteoblasts, set 2; Clone20 osteoblast Shn3 3'UTR firefly luciferase, 24 h; inhibition, % at 12.5 µM; 360,000 compounds, 0.52% hits; AID 588674, 2011;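 active = mean inhibition of at least 75% with every replicate also reaching 75%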;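 also: 0% = median of neutral control wells and 100% = pilot-screen positive control compound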
The depositor's hits bear a star; x = not tested or not shown. Rows were chosen to be rich in hits. Some 2.9% of all compounds tested hit in one or more screens of this group.

SMILES | LMP1 NFkB inh | KKLEB tox | Peg3 promoter | MITF TRPM1 inh | CF NFkB inh | Shn3 inh set2
C#CCOCCOCCOCCNc1nc(N2CCN(C(=O)CCCCCCCCCCNC(=O)Cn3cc(CCCCCN)nn3)CC2)nc(N2CCN(C(=O)CCCCCCCCCCNC(=O)[C@H]([C@@H](C)CC)n3cc(CCCCN=C(N)N)nn3)CC2)n1 | -7 | 15 | 25 | 75* | -9 | 27
NC(CSC(c1ccccc1)(c1ccccc1)c1ccc2c(c1)OCO2)C(=O)O (stereo not drawn) | 9 | -3 | 13 | x | 9 | -11
O=C(c1cccs1)N1CCN(C(=O)c2cccs2)C1=S | 2 | -4 | 99* | 23 | 43 | 42
CN(Cc1c(C(=O)N/N=C/c2ccccc2O)nnn1-c1nonc1N)C1CCCCC1 | 27 | -9 | 59* | x | 12 | 83
O=C1C(=O)c2c(ccc3ccccc23)-c2ccccc21 | 59* | -84* | 102* | 98* | 74* | 96*
CCC1(OC(=O)CN(C)C)C(=O)OCc2c1cc1n(c2=O)Cc2cc3c(N)cccc3nc2-1 (stereo not drawn) | 76* | -56* | 39 | 67* | 32 | -6
CC(C)CCNC(=O)C(c1ccc(O)cc1)N(Cc1cccs1)C(=O)C1COc2ccccc2O1 (stereo not drawn) | 5 | -3 | 51* | -5 | 5 | -1
O=C(CSc1nc2c(sc3ccccc32)c(=O)n1CCCN1CCCC1)NCC1CCCO1 (stereo not drawn) | -1 | 0 | 4 | -4 | -19 | 3
Cc1cccc(C(=S)N2CCOCC2)n1 | 1 | -14 | -10 | -7 | 10 | -5
Cc1ccc(S(=O)(=O)CC(CN2CCOCC2)N2CCOCC2)cc1 (stereo not drawn) | 0 | 13 | 6 | 16 | -11 | -16
C[C@@H]1CC=C[C@@H]2[C@H]1C(=O)N(Cc1ccccc1)[C@H]2c1ccccc1Br | 5 | -4 | 26 | 4 | 21 | 20
Cc1c(C#N)c(O)n(C)c(=O)c1N=Nc1ccc(S(N)(=O)=O)cc1 | -10 | 1 | -73 | 23 | -65 | -23
CCNC(=O)C1(C)CCCN(Cc2ccccc2-c2ccccc2)C1 (stereo not drawn) | x | 10 | -2 | x | -4 | 12
CN(C(=O)c1cccc(NC(=O)Cc2cccc(NC(=O)C3CCCN(C(=O)C4CCCCC4)C3)c2)c1)C1CC1 (stereo not drawn) | -2 | 21 | 5 | 8 | -6 | 12
S=C(NCc1ccncc1)Nc1ccc(Cl)c(Cl)c1 | 3 | -17 | 11 | -3 | 17 | -6
CCCCn1c(CCl)nc2cc(S(=O)(=O)N3CCOCC3)ccc21 | 10 | 14 | 58* | 49 | 45 | -7
COCc1cccc(-c2csc(C(C)(O)c3cccc(OC)c3)n2)c1 (stereo not drawn) | x | -11 | -2 | x | -13 | -3
CC(C)(C)OC(=O)NCCCC[C@H](NC(=O)c1[nH]cnc1C(=O)Nc1ccc(Cl)cc1)C(=O)OC(C)(C)C | 6 | 4 | 63* | 10 | 10 | 25
OCCCCCCNc1ccc(CCO)cc1 | x | -13 | -48 | x | -6 | -11
COc1cc(NC(=O)N2CCc3nc(NCc4cccc(Oc5ccccc5)c4)ncc3C2)cc(OC)c1OC | x | -34 | 30 | x | 23 | 43
CC(C)C[C@H]1CNC(=S)N1CC1CCCN1C[C@H](Cc1ccc(O)cc1)N1C[C@H](Cc2ccccc2)N(CC2CCCCCC2)C1=S (stereo partly drawn) | 2 | 2 | -14 | 13 | 10 | 10
O=[N+]([O-])c1c(Nc2ccccn2)cc(Cl)c2nonc12 | 54* | -44 | 108* | 76* | 67* | 95*
COc1ccc(Br)cc1[C@H]1[C@H]2C=CC[C@@H](C)[C@@H]2C(=O)N1Cc1ccccc1 | 3 | -30 | 22 | -17 | 47 | 7
COc1cc(CN2C[C@@H](CO)O[C@@H](n3cnc4c(NCc5ccc(F)cc5)ncnc43)C2)cc(OC)c1OC | x | -13 | 7 | x | 8 | 3
CC1CCN(c2nc(/C=C/c3ccccc3)nc3ccccc23)CC1 | -8 | 2 | -53 | 13 | -13 | -6
SMILES | LMP1 NFkB inh | KKLEB tox | Peg3 promoter | MITF TRPM1 inh | CF NFkB inh | Shn3 inh set2
CCN1CCN(c2ccc(S(=O)(=O)N3CCOCC3)cc2NC(=O)CC(NC(C)=O)c2ccccc2)CC1 (stereo not drawn) | 8 | 6 | -7 | -3 | 5 | -2
CCOC(=O)c1sc(NC(=O)c2cc(-c3ccc(C)cc3)nc3ccccc23)c(C#N)c1C | 5 | -62* | 2 | 26 | 50 | 13
O=C(COC(=O)c1ccc[nH]c1=O)Nc1ccc(S(=O)(=O)N2CCCC2)cc1 | 3 | -17 | 18 | 5 | 6 | -1
COC(=O)[C@@]1(Cc2ccc(F)cc2)[C@H]2c3cc(C(=O)N4CCCC4)n(CCCNc4ncc(C(F)(F)F)cc4Cl)c3C[C@H]2CN1C(=O)c1ccccc1 | 45* | -5 | 20 | 8 | 36 | -103
COC(=O)C1=C(C)N(Cc2ccccc2)C(=NCCc2cccnc2)N[C@H]1c1ccccc1 | 3 | -2 | -22 | -9 | -10 | 15
Cc1cc(=O)[nH]c(N/N=C/c2ccc(C)o2)n1 | 48* | -21 | -4 | 2 | 8 | -1
CCN(Cc1ccccc1)c1cc2c(c3c1ccn3C)C1CCC2C1 (stereo not drawn) | x | -5 | 10 | x | 17 | 2
CC(=O)O[C@]1(C(C)=O)CC[C@H]2[C@@H]3C[C@H](C)C4=CC(=O)CC[C@]4(C)[C@H]3CC[C@@]21C | 2 | 21 | -21 | 0 | 53* | -24
COc1ccc(C(=O)N=C2CCC(C#N)=C3c4cc(OC)c(OC)cc4CCN23)cc1 | 8 | -10 | 51* | 16 | 21 | 9
CNC(=O)c1[nH]cnc1C(=O)N[C@@H](CCCCNC(=O)OC(C)(C)C)C(=O)OC(C)(C)C | 44* | -11 | 6 | -17 | 1 | -24
COc1ccccc1CNC(=O)CCc1cn(C)c2ccccc12 | 74* | 2 | -19 | 20 | -9 | 12
CCc1ccc(CN(C)C(=O)CCc2nc3ccccc3n(-c3ccc(OC)cc3)c2=O)cc1 | 17 | -8 | 57* | 18 | 24 | 27
CN(CC1CCCO1)S(=O)(=O)c1ccc(C(=O)Nc2ccccc2F)cc1 (stereo not drawn) | -5 | 1 | -17 | -9 | -7 | -2
Cc1ccccc1C(=O)O/N=C(\N)c1ccncc1 | 56* | 4 | -193 | -24 | -6 | -39
Cn1c(=O)c([N+](=O)[O-])c(-n2ccnc2)c2ccccc21 | -1 | 1 | 55* | 89* | -7 | -18
O=C1CC(c2cccs2)Cc2nc(NC(=O)C3CC3)ncc21 (stereo not drawn) | 45* | 0 | -6 | 2 | -9 | x
